Screening data deposited in PubChem by National Center for Advancing Translational Sciences (NCATS).
Sampled rows, rich in hits. Any-hit rate of the full collection: about 21%.
DRD3 agonist = qHTS of D3 Dopamine Receptor Agonist: qHTS; D3R DiscoveRx beta-arrestin cells, luminescence, 90 min; AID 652048, 2013; D(3) dopamine receptor (Homo sapiens), P35462; max activation, %; 410,000 tested, 0.58% active; in the data active = max activation above about 30%
Target sequence (P35462 whole entry, looked up): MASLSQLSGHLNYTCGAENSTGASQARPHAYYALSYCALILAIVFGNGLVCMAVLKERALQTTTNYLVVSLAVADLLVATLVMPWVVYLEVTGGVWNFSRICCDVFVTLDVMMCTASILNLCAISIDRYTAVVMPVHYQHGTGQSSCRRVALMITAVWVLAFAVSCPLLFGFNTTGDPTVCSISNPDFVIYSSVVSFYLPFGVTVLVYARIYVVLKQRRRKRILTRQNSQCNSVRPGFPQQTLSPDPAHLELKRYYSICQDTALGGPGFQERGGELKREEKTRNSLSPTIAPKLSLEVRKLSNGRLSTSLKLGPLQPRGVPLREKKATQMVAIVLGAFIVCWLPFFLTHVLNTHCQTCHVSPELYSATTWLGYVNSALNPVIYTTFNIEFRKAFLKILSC
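Agonist-mode cell screen: cells plated at 1500/well and incubated overnight at 37 °C, then exposed to library compounds for 90 min at 37 °C. Detection reagent was added for 30–60 min at room temperature, and luminescence was read.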
DT40 TDP1 CPT = qHTS for Inhibitors of human tyrosyl-DNA phosphodiesterase 1 (TDP1): qHTS in cells in presence of CPT. chicken DT40 Tdp1-/-;hTDP1 cells + 20 nM CPT, ATP luminescence, 48 h. Potency, µM (doses to about 46.2 µM), actives largely listed as inhibitors. 420,000 tested, 12% active. AID 686979, 2013; also: nearly all actives have a fitted effect of over 55% in size
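Chicken DT40 Tdp1-/- cells complemented with human TDP1, 400 cells/well, exposed to compounds plus 20 nM camptothecin for at least 48 h at 37 C; viability read as ATP content by CellTiter-Glo luminescence.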
ClpP mod = qHTS Assay for Activators of ClpP. ATP-dependent Clp protease proteolytic subunit (Bacillus subtilis (strain 168)), P80244. AID 651965, 2013. 340,000 tested, 1.9% active. Potency, µM (titrated, usually from 57.5 µM). purified B. subtilis ClpP, FRET peptide cleavage, 20 min; active = well fitted falling curve with a large enough effect; inconclusive = small, poorly fitted or top-dose-only effect; inactive = no such curve, though single readings can be large or run the other way; also: the source files actives as falling curves though it sought activators and does not explain the sign; nearly all actives have a fitted effect of over 65% in size
Target sequence (P80244 whole entry, looked up): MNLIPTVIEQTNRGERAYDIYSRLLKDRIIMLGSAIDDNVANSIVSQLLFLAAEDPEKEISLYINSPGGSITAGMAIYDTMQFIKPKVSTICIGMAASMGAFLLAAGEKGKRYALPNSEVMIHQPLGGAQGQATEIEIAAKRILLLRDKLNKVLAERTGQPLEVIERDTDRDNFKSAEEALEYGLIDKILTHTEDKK
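Purified B. subtilis ClpP, 10 microg/mL final in Tris/HCl pH8 with KCl, BSA, glycerol and Tween-20, cleaved an Abz/nitrotyrosine-quenched decapeptide. Fluorescence (ex 320, em 430) was read at 0 and 20 min at room temperature. Delta was normalized to 5.8 microM ADEP and DMSO/no-enzyme controls.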
DT40 TDP1 no CPT = qHTS for Inhibitors of human tyrosyl-DNA phosphodiesterase 1 (TDP1): qHTS in cells in absence of CPT; DT40 Tdp1-/- hTDP1 cells, no CPT, ATP luminescence, 48 h; Potency, µM (top dose mostly 46.2 µM), usual class: inhibitors; 420,000 tested, 15% active; AID 686978, 2013; also: nearly all actives have a fitted effect of over 55% in size
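No-CPT arm: Tdp1-/-;hTDP1 DT40 cells (400/well) plus compounds, incubated ≥48 hr at 37 °C. Readout CellTiter-Glo luminescence.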
IL1B secr inh = qHTS for Inhibitors of Inflammasome Signaling: IL-1-beta AlphaLISA Primary Screen; THP-1 LPS/ATP IL-1B secretion, AlphaLISA, 16 h; stronger effect = lower value; activity change, % at 57.5 µM; 360,000 tested, 4.7% active; in the data active = activity change below about -50%; inconclusive = mostly about -30% to -49%
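THP-1 cells pretreated 1 hr with compounds (up to 57.5 uM final), then stimulated with LPS (250 ng/mL final) plus ATP (1.25 mM final); secreted IL-1B measured by AlphaLISA after 16 hr, decreased signal indicating inhibition.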
D3 antag = qHTS of D3 Dopamine Receptor Antagonist: qHTS. D3R cells, DiscoveRx beta-arrestin luminescence, antagonist mode; stronger effect = lower value. max response, negative = inhibition, %. 360,000 tested, 2.5% active. AID 652054, 2013; in the data active = max response below about -50%; inconclusive = no clear call, values can overlap the other calls
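Cells plated overnight at 1500 cells/well, then exposed to library compounds with dopamine controls for 90 minutes at 37 degrees C. DiscoveRx reagent added for 30–60 minutes at room temperature; luminescence read, quantitative HTS format.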
Hits are given with their value; . = inactive; ? = inconclusive; / = no result shown; ! = not confirmed by another sample. Unless noted, calls follow the shape of the dose curve; as a rule, active = well fitted inhibition curve with a large enough effect; inconclusive = small, poorly fitted or top-dose-only effect; inactive = flat fitted curve, though single readings scatter.

SMILES	DRD3 agonist	DT40 TDP1 CPT	ClpP mod	DT40 TDP1 no CPT	IL1B secr inh	D3 antag
COc1cc(/C=C(\C#N)c2ccccn2)ccc1OCc1ccc(Cl)cc1	.	?	.	23µM	.	.
N#Cc1ccc(C(=O)Nc2cc(C3CC3)nn2-c2ccccc2)cc1	.	.	.	.	.	?
O=C(CCC(=O)N1CCN(S(=O)(=O)c2ccccc2)CC1)c1ccc(Br)cc1	.	?	.	?	?	.
CC(=O)Nc1ccc2c(c1)C(=O)N(C1CCCCC1)C2=O	.	.	25µM	.	.	.
O=C(NCc1ccc2c(c1)OCO2)NC12CC3CC(CC(C3)C1)C2	.	21µM	.	18µM	.	.
CCCSCCCNC(=O)c1ccc(Cn2c(=O)c3cccn3c3cccnc32)cc1	.	.	.	.	/	/
Cc1cc(C)c2c(CC(=O)Nc3c(C(=O)c4ccc(F)cc4)oc4ccccc34)coc2c1	.	.	.	.	/	/
Cc1ccc(OCCOC(=O)c2cc(S(=O)(=O)N3CCCCC3)ccc2N2CCOCC2)cc1	.	16µM	.	13µM	.	.
Cc1ccc(CNC(=O)c2cnc3c(-c4ccc(F)cc4)c(C)nn3c2C)o1	.	.	.	.	/	/
CCOCCn1ccc2c(OCC(=O)Nc3ccc(OC)c(OC)c3)cccc2c1=O	.	14.6µM	/	10.3µM	.	.
CCN(CC)CCNC(=O)c1ccc(NC(=O)c2ccc(S(=O)(=O)N3CCCCCC3)cc2)cc1	.	?	.	?	.	.
Cc1cc(OCC(=O)Nc2c(C(C)C)cccc2C(C)C)no1	.	13µM	.	8.2µM	.	.
COC(=O)NC1(C(=O)O)CCCC1	.	.	.	.	.	.
COc1ccc(-c2c(C)nc3c(-c4ccccn4)cnn3c2N)cc1	.	?	.	18.4µM	.	.
CCN(CC)c1ccc(S(=O)(=O)Nc2cc(Cl)ccc2Cl)cc1NC(=S)NC(=O)C1CCCC1	.	?	.	?	-50	.
O=C(O)CC1(CC(=O)NCc2ccc(Cl)cc2)CCCCC1	.	.	.	.	.	.
CCn1cc(C(=O)NCc2ccco2)c(=O)c2ccc(C)nc21	.	.	/	?	.	.
CC1CC(Nc2ccccc2)c2ccccc2N1C(=O)c1ccco1 (configuration not stated)	.	23.1µM	/	14.6µM	.	.
CC1CCc2c(sc3ncnc(SC(C)C(=O)NCC4CCCO4)c23)C1 (configuration not stated)	.	26µM	/	21µM	.	.
CCOC(=O)c1c(C)oc2ncnc(Nc3ccc(OC)cc3OC)c12	.	.	.	.	/	/
Cc1ccc(N(C)S(=O)(=O)c2cc3c(cc2C)NC(=O)CO3)cc1	.	?	.	?	.	.
Cc1ccc2nc(SCC(=O)N3CCCCC3)nc(=O)n2c1	.	.	/	.	.	.
COc1ccc2c(c1)C1=NN(/C(C)=C/C(C)=O)C(c3cccc(F)c3)C1CC2 (configuration not stated)	.	.	/	.	.	.
Cc1cccc(C(=O)Nc2ccc(C(=O)N/N=C/c3ccco3)cc2)c1	.	.	.	.	.	.
CCN(CC)S(=O)(=O)c1ccc(C)c(NC(=S)NC2CCCCC2)c1	.	?	/	15µM	.	.
SMILES	DRD3 agonist	DT40 TDP1 CPT	ClpP mod	DT40 TDP1 no CPT	IL1B secr inh	D3 antag
S=C(NCCc1ccccc1)NCCc1ccccc1	.	?	.	?	.	.
N#CC1=C(S)N(c2ccccc2)C(c2ccc(-c3ccccc3Cl)o2)NC1=O (configuration not stated)	.	?	.	?	?	.
O=C(CSc1nc2c([nH]c3ccccc32)c(=O)n1-c1ccccc1)NCC1CCCO1 (configuration not stated)	.	.	.	.	.	-84
COc1ccc(NC(=O)Nc2ccc3c(c2)C(=O)N([C@@H](C)CO)C[C@@H](C)[C@@H](CN(C)CC2CCCCC2)O3)cc1	.	?	.	23.1µM	.	.
CNC(=O)c1ccsc1NC(=O)C1CCCN1S(=O)(=O)c1cccs1 (configuration not stated)	.	.	/	.	.	.
CC(=O)c1ccc(N2CCN(S(=O)(=O)c3ccc4c(c3)CC(C)N4C(C)=O)CC2)cc1 (configuration not stated)	.	23µM	/	7.3µM	.	.
CCCNc1ccc(S(=O)(=O)N(CC)CC)cn1	.	16.4µM	.	.	.	.
CN(C)CCNc1c2c(nc3ccccc13)CCC2	.	?	.	18.4µM	.	.
Cc1cccc(C(=O)NN/C=C/C(=O)c2ccccc2)c1	.	?	.	26µM	.	.
O=C(O)c1cccc(N2C(=O)C3CC=CCC3C2=O)c1 (configuration not stated)	.	.	.	.	.	.
NC(=O)C(=O)N/N=C/c1c(F)c(F)c(F)c(F)c1F	.	.	.	.	.	.
Cc1nc2c(C(=O)NCCc3ccccc3)cnn2c(C)c1Cc1c(F)cccc1Cl	.	15µM	?	16µM	/	/
Cc1ccc(OCC(=O)NC(=S)Nc2ccc(S(=O)(=O)Nc3cc(C)on3)cc2)c(Br)c1	.	.	.	.	.	.
CSc1nnc2c3cc(F)ccc3n(C)c2n1	.	.	.	.	.	.
Cc1sc2nc(CN(Cc3ccccc3)C(=O)NC3CCCCC3)[nH]c(=O)c2c1C	.	20.6µM	.	18.4µM	?	.
CC(Cl)C(=O)N1c2ccccc2CCc2ccccc21 (configuration not stated)	.	?	.	13µM	.	.
Cc1ccc(S(=O)(=O)N(C)c2ccc3sc(C)nc3c2)cc1	.	?	.	23µM	.	.
COCCN1C(=O)c2oc3ccccc3c(=O)c2C1c1ccc(C(=O)OC)cc1 (configuration not stated)	.	.	.	.	.	.
CCOc1ccc(CNC(=O)CCCn2c(=O)c3cccn3c3ccc(F)cc32)cc1	.	?	.	12µM	/	/
O=[N+]([O-])c1cccc(/C=N/Nc2nc(NCc3ccccc3)nc(N3CCOCC3)n2)c1O	.	13µM	.	?	.	-138
Cc1ccc(C)c(N2CCN(CCCNC(=O)Cn3ncc4c5ccccc5n(C)c4c3=O)CC2)c1	.	15µM	.	10µM	/	/
CC1Cc2ccccc2N1C(=O)Cn1c(=O)oc2cc(S(=O)(=O)NC3CCCC3)ccc21 (configuration not stated)	.	?	.	?	-52	.
